Rows were chosen to be rich in hits. Some 12% of all compounds tested hit in one or more screens of this group.
BAZ2B block = inhibitors of human BAZ2B bromodomain; AlphaScreen BAZ2B-H3K14Ac peptide displacement; Q9UIF8; actives 4.4% (n = 360,000); AID 504333; Potency, µM (highest dose often 114 µM), for inactives: at the highest dose activity change, negative = inhibition, usual class: inhibitors; note: % is set by controls: 0 for no effect and ±100 for the full control effect; nearly all actives have a fitted effect of over 60% in size
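Protein-peptide AlphaScreen: BAZ2B 50 nM, b-H3K14Ac 50 nM, 1x PBS pH 7.4 + 0.01% Tween-20. Preincubation 30 min RT; cpd 30 min RT (top 110 uM); beads 20 min RT, light-protected.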
L3MBTL1 inh = blocks human L3MBTL1. AlphaScreen L3MBTL1–H3K9me1 peptide binding. Potency, µM (titrated, usually from 57.1 µM), inactives show at the top dose activity, negative = inhibition, most hits filed as inhibitors. actives 0.66% (n = 230,000). AID 485360; note: % is set by controls: 0 for no effect and ±100 for the full control effect; nearly all actives have a fitted effect of over 60% in size
Target sequence (Q9Y468 whole entry, looked up): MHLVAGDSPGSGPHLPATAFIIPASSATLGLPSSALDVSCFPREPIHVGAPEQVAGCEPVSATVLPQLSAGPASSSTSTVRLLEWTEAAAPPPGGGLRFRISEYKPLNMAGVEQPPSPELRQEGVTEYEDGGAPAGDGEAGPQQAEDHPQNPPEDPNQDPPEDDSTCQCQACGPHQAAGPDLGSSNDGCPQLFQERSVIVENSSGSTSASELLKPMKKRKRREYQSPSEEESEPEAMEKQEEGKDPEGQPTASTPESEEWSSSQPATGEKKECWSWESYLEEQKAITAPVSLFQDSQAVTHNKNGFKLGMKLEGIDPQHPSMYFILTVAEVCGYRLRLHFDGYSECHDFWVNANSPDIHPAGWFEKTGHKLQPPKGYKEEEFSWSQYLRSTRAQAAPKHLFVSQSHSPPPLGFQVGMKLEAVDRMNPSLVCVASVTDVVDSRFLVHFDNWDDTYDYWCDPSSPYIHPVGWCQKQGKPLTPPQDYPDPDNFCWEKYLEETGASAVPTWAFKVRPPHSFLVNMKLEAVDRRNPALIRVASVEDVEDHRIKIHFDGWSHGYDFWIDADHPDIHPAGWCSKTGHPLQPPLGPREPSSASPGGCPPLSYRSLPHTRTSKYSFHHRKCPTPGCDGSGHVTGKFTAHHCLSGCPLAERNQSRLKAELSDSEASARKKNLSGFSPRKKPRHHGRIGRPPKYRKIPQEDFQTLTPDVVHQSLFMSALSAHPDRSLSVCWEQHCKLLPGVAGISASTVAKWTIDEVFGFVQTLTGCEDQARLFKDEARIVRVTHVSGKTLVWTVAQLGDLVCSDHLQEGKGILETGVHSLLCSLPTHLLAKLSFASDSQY
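AlphaScreen assay: L3MBTL1 (50 nM final) was preincubated 30 min at room temperature with biotinylated H3(1-15)K9me1 peptide (75 nM final), then 30 min with library compounds; streptavidin donor and nickel chelate acceptor beads (10 ug/mL final) added, 30 min dark.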
G9a block = G9a (human) methyltransferase inhibition | Q96KQ7 | G9a H3K9 monomethylation, AlphaScreen, 2 h | Potency, µM (titrated, usually from 102 µM), for the others: top-dose activity, negative = inhibition, hits mostly inhibitors | actives 8.8% (n = 350,000) | AID 504332; note: % is set by controls: 0 for no effect and ±100 for the full control effect; nearly all actives have a fitted effect of over 75% in size
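Readings reflect AlphaScreen signal from monomethyl-H3K9 antibody detection. HMT at 20 nM; substrate b-H3K9 500 nM; cofactor SAM 20 uM; 2 h RT reaction; compounds tested as titrations in qHTS with 15 min preincubation.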
HP1b binding inh = HP1-beta chromodomain-methylated histone interaction inhibition | Potency, µM (titrated, usually from 114 µM), for inactives: at the highest dose activity change, negative = inhibition, actives largely listed as inhibitors | AID 540317 | actives 0.56% (n = 390,000) | AlphaScreen HP1-beta / biotin-H3K9me3 peptide binding | P83916; note: nearly all actives have a fitted effect of over 70% in size
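AlphaScreen: HP1-beta (50 nM) preformed 30 min with biotin-H3(1-18)K9me3 peptide (50 nM) in PBS pH 7.4, 0.01% Tween-20. Compound added for 30 min at RT, then streptavidin donor/nickel chelate acceptor beads (10 ug/mL) for 30 min.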
JMJD2A Tudor = blocks the human JMJD2A Tudor domain. actives 4.4% (n = 390,000). AID 504339. O75164. AlphaScreen JMJD2A-Tudor / H3K4me3 peptide binding. Potency, µM (top dose mostly 114 µM), inactives show top-dose activity change, negative = inhibition, hits mostly inhibitors; note: % is set by controls: 0 for no effect and ±100 for the full control effect; nearly all actives have a fitted effect of over 50% in size
Sfp inh = Sfp phosphopantetheinyl transferase inhibition; Q9F4F7; Potency, µM, without a hit: largest response in the series, negative = inhibition, actives largely listed as inhibitors; Biochemical Sfp PPTase activity, qHTS; actives 3.5% (n = 310,000);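 note: the enzyme is Sfp with the accession as filed and its product quenches rhodamine fluorescence; 0% = enzyme reaction without inhibitor and -100% = no enzyme wells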
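Fluorescence-quenching assay with 15 nM Sfp, 5 uM rhodamine-CoA and 12.5 uM BHQ-2-labelled ybbR peptide in pH 7.6 Hepes/MgCl2 buffer. Enzyme was pre-incubated with compound for 15 min at room temperature. Rate was taken from the 30-min fluorescence change (525/598 nm).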
* = called active by the depositor; ? = inconclusive; . = not tested or not shown; ! = not active in a repeat; [ ] = another dose, or the depositor's remark. Calls come from the whole dose curve; as a rule, active = well fitted curve in the direction sought with a large enough effect; inconclusive = small, poorly fitted or top-dose-only effect, or another doubt; inactive = no such curve, though single readings can be large; an effect the other way counts as inactive or inconclusive. Potency is the fitted concentration of half-maximal effect.

SMILES	BAZ2B block	L3MBTL1 inh	G9a block	HP1b binding inh	JMJD2A Tudor	Sfp inh
COc1cc2c(cc1OC)C(c1cc3cccc(C)c3[nH]c1=O)N(C(=O)c1ccco1)CC2 (centres undefined)	-31%	.	-16%	.	.	13%
CCc1ccc(C2c3c(oc4ccc(C)cc4c3=O)C(=O)N2c2nc(C)c(C)s2)cc1 (centres undefined)	-1%	.	6%[59 µM]	26%	3%	.
N#Cc1nc(-c2ccco2)oc1N1CCN(C(c2ccccc2)c2ccccc2)CC1	?	.	?	?	-35%	5%
CCO/C(C)=C1/SC(=S)NC1=O	?	.	?	0%	-16%	32µM*
Cc1ccc(C(=O)NC(=S)NCc2ccco2)cc1	?	-30%	45µM*	-14%	?	-23%
COc1ccc(OC)c(Nc2nc(-c3sc(NC(=O)CC(C)C)nc3C)cs2)c1	?	-10%	8.9µM*	?	45µM*	5%
CCOc1ccc(OCCOc2ccc(/C=C/C(=O)O)cc2OCC)cc1	-2%	.	?	6%	-7%	17%
CC(C(=O)N1CCc2ccccc21)N1CCN(S(=O)(=O)c2ccc3c(c2)OCCCO3)CC1 (centres undefined)	.	.	.	12%	-30%	.
CCN1CCN(Cc2c(O)ccc3c2O/C(=C\c2ccc(C)cc2)C3=O)CC1	?	5%	-11%	35%	-14%	9%
Cn1cc(-c2nc3cnc(OCc4ccccc4)nc3n(CCC#N)c2=O)c2ccccc21	.	.	3%[0.501 µM]	.	.	1%
OCC1(Cc2ccccc2)CCCN(Cc2ccn[nH]2)C1 (centres undefined)	-17%	1%	-4%	40%	6%	12%
CCOC(=O)C1=C(COC(=O)Cc2ccc(Cl)cc2)NC(=O)NC1C (centres undefined)	8%	0%	-5%[59 µM]	40%	-18%	.
C[C@H](CO)N1C[C@H](C)[C@@H](CN(C)C)Oc2c(NS(=O)(=O)c3cccs3)cccc2C1=O	.	4%	.	14%	-21%	.
Cc1oc(-c2cccc(Cl)c2)nc1CS(=O)(=O)CC(=O)NC1CC1	-25%	.	50µM*	88%	-15%	10%
O=S(=O)(c1ccc(Cl)cc1)N1CCN(c2nc(-c3cccc(Br)c3)nc3ccccc23)CC1	.	.	.	21%	-21%	.
S=c1[nH]nc(-c2cc(-c3ccco3)[nH]n2)n1-c1ccccc1Cl	50µM*	?	4.5µM*	-6%	89µM*	28µM*
COc1ccc(NC(=O)CCC(=O)N/N=C/c2ccncc2)cc1	-5%	9%	22µM*	53%	7%	8%
COc1ccc(N2CCN(C(=O)c3ccc(COc4ccc([N+](=O)[O-])cc4)o3)CC2)cc1	?	.	22µM*	?	?	0%
CN(c1ccccc1)c1ccc(/C=N/NC(=O)CC#N)cc1	-6%	7%	-6%[59 µM]	44%	-2%	-2%
CCOc1ccc(CNC(=O)c2cnc3sc(N4CCCCCC4)nn3c2=O)cc1OC	-1%	.	6%[59 µM]	51%	-21%	.
O=C(/C=C/c1cc[n+](CC(=O)c2ccc3cccc4c3c2CC4)cc1)c1ccc2cccc3c2c1CC3	?	.	40µM*	8%	-18%[11.4 µM]	35µM*
Cc1cccc(NC(=O)C(=O)NCC2CCCN2S(=O)(=O)c2ccccc2)c1 (centres undefined)	6%	-4%	-27%	23%	-23%	.
COc1ccc(CN2CN(S(=O)(=O)c3ccccc3)c3nc4ccccc4nc32)cc1	-38%	-16%	-23%	7%	?	4%
COc1ccc(C2c3ccccc3Oc3ncn(CCN4CCOCC4)c(=N)c32)cc1OC (centres undefined)	.	.	.	.	-35%	.
N#Cc1ccc(CN2CCCC3(CCN(C(=O)c4cnccn4)CC3)C2)cc1	.	.	-1%[12.7 µM]	.	.	9%
SMILES	BAZ2B block	L3MBTL1 inh	G9a block	HP1b binding inh	JMJD2A Tudor	Sfp inh
COc1cn(-c2ccccc2)nc1C(=O)Nc1ccc(C)cc1Cl	79µM*	.	?	23%	?	-24%
COc1ccc(C2CC(=O)Oc3c(C(CCN4CCCC(C)C4)c4ccc(N(C)C)cc4)c(OC)cc(OC)c32)cc1 (centres undefined)	14µM*	.	-120%[59 µM]	14µM*	14µM*	89µM*!
Nc1[nH]n(-c2ccccc2)c(=O)c1N=Nc1ccccc1[N+](=O)[O-]	-25%	.	-11%	0%	-21%	-3%
COc1cccc(/C(O)=C2/C(=O)C(=O)N(CCN3CCOCC3)C2c2cccs2)c1 (centres undefined)	-4%	2%	45µM*	14%	?	3%
COc1ccc(C(=O)C(c2ccccc2)N2CCOCC2)cc1 (centres undefined)	?	46%	50µM*	41%	-30%	-19%
Brc1ccc2nc(-c3c[nH]c4ccccc34)cn2c1	45µM*	-11%	50µM*	?	?	-10%
N#Cc1c(-c2ccccc2F)cc(C2CC2)nc1SCC(=O)c1cccs1	-4%	5%	45µM*	29%	-4%	3%
COc1ccc(-c2nc3ccc(C)cn3c2NCc2ccc3c(c2)OCO3)cc1	?	?	-4%	-9%	?	?
CCS(=O)(=O)N1CCN(c2nc(-c3ccccc3)cs2)CC1	-14%	7%[11.4 µM]	13µM*	-9%	-35%	?
CCC(Sc1ccccn1)C(=O)Nc1cccc([N+](=O)[O-])c1 (centres undefined)	-12%	7%	.	13%	-15%	56µM*
COc1ccc(Oc2ncc3nc(-c4ccc(F)cc4)c(=O)n(Cc4cccs4)c3n2)cc1	.	.	12%[0.501 µM]	.	.	6%
CCCCCCCC(=O)OC[C@H](CO)OC(=O)CCCCCCC	.	.	0%[59 µM]	.	.	-3%
COc1ccc(C(=O)/C=C2/C(=O)Nc3ccccc32)c(OC)c1	?	.	-41%[12.7 µM]	-33%	-22%	56µM*
COc1ccccc1NC(=O)CCN1CCN(C)CC1	10%	?	50µM*	32%	-1%	8%
CC(C)c1ccc(NC2CCCN(C(=O)c3ccnc(Cl)c3)C2)cc1 (centres undefined)	?	.	25µM*	24%	-32%	14%
Cc1cc(NC(=O)CSCC(=O)Nc2cc(Cl)ccc2N2CCN(C)CC2)no1	-5%	10%	28%[12.7 µM]	24%	-8%	.
O=C(NC1CCCC1)c1ccc(CSc2nc3ccncc3n2Cc2ccc(F)cc2)cc1	-4%	0%	45µM*!	20%	-24%	1%
N#Cc1cc2c(N)c(C(=O)Nc3ccccc3)sc2nc1N	?	-1%	?	.	.	-29%
CC(=O)N1CCN(c2ccc(S(=O)(=O)N3CCCCC3)cc2[N+](=O)[O-])CC1	.	-5%	.	15%	-10%	.

Screening results deposited in PubChem BioAssay by National Center for Advancing Translational Sciences (NCATS).
